Anthrax LF prot = anthrax lethal factor protease inhibition. P15917. inhibition, % at 10 µM. 0.12% of 360,000 active. multiplex microsphere protease cleavage assay, LF
Target sequence (P15917 whole entry, looked up): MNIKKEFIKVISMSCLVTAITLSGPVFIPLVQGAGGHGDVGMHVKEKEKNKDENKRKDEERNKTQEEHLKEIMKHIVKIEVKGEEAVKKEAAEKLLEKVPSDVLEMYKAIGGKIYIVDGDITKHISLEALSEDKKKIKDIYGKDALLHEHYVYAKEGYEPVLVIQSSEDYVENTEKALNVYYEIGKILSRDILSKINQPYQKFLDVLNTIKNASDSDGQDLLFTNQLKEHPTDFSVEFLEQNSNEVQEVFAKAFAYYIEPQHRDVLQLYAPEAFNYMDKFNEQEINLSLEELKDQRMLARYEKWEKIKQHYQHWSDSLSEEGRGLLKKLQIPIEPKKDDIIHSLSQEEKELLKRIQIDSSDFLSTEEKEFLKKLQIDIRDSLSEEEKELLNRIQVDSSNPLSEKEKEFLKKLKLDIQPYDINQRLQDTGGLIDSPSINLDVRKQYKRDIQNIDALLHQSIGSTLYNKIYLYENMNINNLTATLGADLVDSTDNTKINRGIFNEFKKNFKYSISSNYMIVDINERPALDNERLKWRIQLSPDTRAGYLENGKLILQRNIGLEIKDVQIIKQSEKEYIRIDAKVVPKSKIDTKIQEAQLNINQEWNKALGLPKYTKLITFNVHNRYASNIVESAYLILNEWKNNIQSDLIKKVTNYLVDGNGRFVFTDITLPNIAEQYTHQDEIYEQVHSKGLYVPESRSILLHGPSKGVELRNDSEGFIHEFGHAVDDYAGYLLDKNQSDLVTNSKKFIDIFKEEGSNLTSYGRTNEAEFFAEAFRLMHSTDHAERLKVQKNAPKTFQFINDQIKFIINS
BoNT A protease = blocks Botulinum neurotoxin A light chain protease. inhibition, % at 10 µM. 0.17% of 360,000 active. multiplex microsphere protease substrate cleavage, flow cytometry. AID 588499
BoNT-F LC inh = blocks Botulinum neurotoxin F light chain protease; 0.22% of 360,000 active; inhibition, % at 10 µM; Multiplex microsphere protease cleavage assay, flow cytometry; AID 588497; in the data active = inhibition above about 35%, passing the limit was not always enough; inconclusive = no clear call, values can overlap the other calls
Autofluor counter = compound fluorescence in toxin protease inhibitor counterscreen; compound autofluorescence counterscreen, microsphere flow cytometry; stronger effect = higher value; fluorescence intensity (no concentration beside the values); 3.1% of 360,000 active; AID 624483; in the data active = fluorescence intensity above about 16000; inconclusive = no clear call, values can overlap the other calls
BJeLR lethal = BJeLR cell viability loss | BJeLR (HRASV12) viability, CellTiter-Glo ATP luminescence, 48 h | inhibition, % (test concentration not listed) | 0.17% of 300,000 active | AID 1554; in the data active = inhibition above about 50%; inconclusive = no clear call, values can overlap the other calls
SARS 3CLpro inh = SARS-CoV 3CLpro protease inhibition | P0C6X7 | recombinant SARS-CoV 3CLpro, quenched FRET peptide cleavage | 0.14% of 290,000 active | inhibition, % at 6 µM; in the data active = inhibition above about 12%
Large screens that a line does not name were inactive; ! = not active in a repeat. A selection: hits, their analogues and other compounds. The true share with any hit is near 3.6%. Rule as the data show it, unless noted: active = inhibition above about 30%; inconclusive = no clear call, values can overlap the other calls; inactive = below that.

OC[C@@H]1CN(Cc2cccc3ccccc23)C[C@H](n2cnc3c(NCc4ccco4)ncnc32)O1	none (no result: BJeLR lethal, SARS 3CLpro inh)
O=C(NCC1CC1)c1cccs1	none (no result: BJeLR lethal, SARS 3CLpro inh)
C=CCn1c(SCC(=O)NC2CC2)nnc1-c1cccs1	none
C=CCOn1c(=O)c(-c2cccs2)[n+]([O-])c2ccccc21	Autofluor counter 21222
COc1ccc(C(=O)C2CCCN(Cc3cc(Cl)ccc3O)C2)c(OC)c1 (stereo unspecified)	none
CCOC(=O)CCC(=O)NCc1ccc2c(c1)cc(C)n2C	Autofluor counter 18146
COc1ccc(CN2CCCC(C(=O)c3ccc(Cl)cc3)C2)c(O)c1 (stereo unspecified)	BoNT-F LC inh 34.9
COc1ccccc1CC(NC(C)=O)C(=O)NC1CCN(C(=O)c2ccc([N+](=O)[O-])cc2)CC1 (stereo unspecified)	none
CN(C)S(=O)(=O)N1CCN(c2ccc(Cl)cc2)CC1	Autofluor counter 16470
O=C(NCc1ccccn1)C1CCN(Cc2cnn(-c3ccccc3)c2-n2cccc2)CC1	Autofluor counter 22540
O=C(CSc1nn(-c2ccc(Cl)cc2)c(=S)s1)NCC1CCCO1 (stereo unspecified)	none
Cc1ccc(S(=O)(=O)N2CCN(S(=O)(=O)N(C)C)CC2)cc1	none
CCOc1ccc(-c2nnc3n2N=C(c2ccc(OC)cc2)CS3)cc1	Autofluor counter 19797
CC(C)(C)c1ccc(-c2nnc(SCC(=O)O)n2N)cc1	Autofluor counter 22213
CC(Sc1nncs1)C(=O)NCC(=O)Nc1ccc(F)c(F)c1F (stereo unspecified)	none
CCOC(=O)N1CCN(C(=O)c2cn(C)c(=O)c3c2c2ccccc2n3C)CC1	Autofluor counter 22295
COc1ccc(CC(=O)OCCc2cc3cc(OC)c(OC)cc3c(=O)o2)cc1	none (no result: BJeLR lethal, SARS 3CLpro inh)
COCCNCCCOc1ccc(Cl)cc1Br	none
Cc1cccc(NC(=S)NNC(=O)c2csc3c2CCCC3)c1	Autofluor counter 16967
O=C(Oc1cccnc1)c1cc(S(=O)(=O)N2CCCCC2)ccc1Cl	Autofluor counter 21012
Cc1noc(C)c1CSCC(=O)N(C)CC(=O)Nc1ccccc1Br	none (no result: SARS 3CLpro inh)
CC(=O)Nc1cc(-c2ccoc2)cn2c(-c3ccccc3)cnc12	none (no result: BJeLR lethal, SARS 3CLpro inh)
CN(CC(=O)O/N=C(\N)c1cccc([N+](=O)[O-])c1)S(=O)(=O)c1ccccc1	Autofluor counter 17118
O=C(Nc1ccc(Cl)cc1C(=O)Nc1ccc(Br)cn1)c1ccco1	Autofluor counter 20162
O=C(c1ccco1)c1cc2c(ccc3ccccc32)oc1=O	Autofluor counter 22410
COc1ccc(Nc2sc(C(=O)c3ccc(Cl)cc3)c(N)c2C(=O)Nc2ccccc2OC)cc1	Autofluor counter 22771
COCCCNC(=O)c1cn(C)c(=O)c2c1c1ccccc1n2C	none
CC1CN=C(N(C(=S)Nc2ccccc2)c2cccc(C(F)(F)F)c2)S1 (stereo unspecified)	none (no result: Anthrax LF prot, BoNT A protease, BoNT-F LC inh, Autofluor counter)
C=CCn1c(SCC(=O)c2ccc(NS(=O)(=O)c3ccccc3)cc2)nnc1-c1cccs1	BoNT A protease inconclusive, Autofluor counter 20128
Cc1ccc(F)c(Cn2cnc3c(cnn3C(C)(C)C)c2=O)c1Cl	none (no result: BJeLR lethal, SARS 3CLpro inh)
CCOC(=O)c1c(-c2ccccc2)csc1NC(=O)c1cc(S(=O)(=O)N2CCOCC2)ccc1C	none
CCOC(=O)C(=CNc1cc(C)nn1-c1ccccc1)C(=O)OCC	BoNT A protease inconclusive, Autofluor counter 21382
COCCn1c(SCC(=O)Nc2cccc(C(=O)OC)c2)nc2ccccc2c1=O	Autofluor counter 16194
CN(C)c1ccc(/C=N/NC(=O)Cn2nnc3ccccc32)cc1	none
COC(=O)c1ccc(C)c(NC(=O)c2nn(C)c(=O)c3ccccc23)c1	BoNT A protease inconclusive, Autofluor counter 22678
COc1ccc(OC)c(N(CC(N)=O)S(=O)(=O)c2ccc(OC)c(OC)c2)c1	Autofluor counter 20080
O=C(Cn1c(=O)n(CC(=O)N2CCCCC2)c(=O)c2sccc21)NCc1ccccc1	none
O=C(Nc1ccc(S(=O)(=O)Nc2nccs2)cc1)c1ccncc1	none (no result: BJeLR lethal, SARS 3CLpro inh)
Cc1cc(-n2c(=O)c(C#N)cc3c(=O)n4cccc(C)c4nc32)no1	Autofluor counter 21724
CCN(c1cccc(C)c1)S(=O)(=O)c1ccc2[nH]c(=O)c(=O)[nH]c2c1	Autofluor counter 21312
CCOC(=O)CC(C)(C)/C(C)=N/Nc1ccc([N+](=O)[O-])cc1[N+](=O)[O-]	none
CCOc1ccc(-c2cc(C(=O)N3CCN(C)CC3)c3ccccc3n2)cc1	Autofluor counter 23119
COC(=O)Nc1ccc(S(=O)(=O)N2CCCc3ccccc32)cc1	Autofluor counter 16570
Cc1nc(SCC(=O)NCC2CCCO2)c2cc(-c3ccccc3)sc2n1 (stereo unspecified)	none (no result: BJeLR lethal, SARS 3CLpro inh)
CCC(C)NCCOCCOc1ccccc1-c1ccccc1 (stereo unspecified)	Autofluor counter 23087
O=C(/C=C/c1ccccc1Cl)NCc1ccccc1	Autofluor counter 20859
C(=N\n1cnnc1)/c1ccccn1	none
CCCCCC(=O)N1CCN(CCN=CC2=C(O)CC(c3cccs3)CC2=O)CC1 (stereo unspecified)	Autofluor counter 19021!
O=C(NC1CCCC1)C(c1cccnc1)N(C(=O)c1csnn1)C1CC1 (stereo unspecified)	none
O=C(OCC(=O)c1c[nH]c2ccccc12)c1cncc(Br)c1	none (no result: BJeLR lethal, SARS 3CLpro inh)
Cc1ccc(C)c(NC(=S)NNC(=O)c2csc3c2CCC(C)C3)c1 (stereo unspecified)	none
C=CC[C@@H](CC(=O)N(CCO)Cc1ccccc1)C(=O)N[C@@H](C)COC(=O)[C@@H](CC=C)Cc1ccc(F)cc1	none (no result: BJeLR lethal, SARS 3CLpro inh)
O=C(NCc1ccccn1)C1CCCN(Cc2cnn(-c3ccccc3)c2-n2cccc2)C1 (stereo unspecified)	none
O=C(CSCc1n[nH]c(=O)[nH]1)NCCOc1cccc(Oc2ccccc2)c1	Autofluor counter 19843
CCOCCCN1CN(Cc2ccco2)CNC1=S	none
C[C@@H](C(=O)NC1CCCCC1)N1C(=O)N2CCc3c([nH]c4ccccc34)[C@@]2(C)C1=O	none
Cc1cc(C)c(NC(=O)CN(C)CC(=O)N(C)CC(=O)Nc2c(Cl)cccc2Cl)c(C)c1	Autofluor counter inconclusive (no result: BJeLR lethal, SARS 3CLpro inh)
COc1ccc(/C=C/C2=CC(C)(C)NC(=S)N2)cc1	none
C[C@@H]1CN([C@H](C)CO)C(=O)CCCn2nncc2CO[C@@H]1CN(C)S(=O)(=O)c1ccc(F)cc1	none (no result: BJeLR lethal, SARS 3CLpro inh)
N#Cc1cc(Oc2ccc3ccccc3c2)c(-n2nnc3ccccc32)cc1C#N	Autofluor counter 20725
CCCn1c(=O)c(C(=O)NCCc2ccc(OC)cc2)c(O)c2ccccc21	BoNT-F LC inh inconclusive
CCC1CCCCN1CCCNC(=O)COc1cc(=O)n(C)c2ccccc12 (stereo unspecified)	Autofluor counter 20141
COc1ccc(Nc2oc(COc3ccc(OC)cc3)nc2C#N)cc1	none
O=C(O)[C@H](Cc1ccccc1)NC(=O)N1CCN(c2ccc(F)cc2)CC1	none
Cc1cc(C)cc(NS(=O)(=O)c2ccc(-c3cnc(C4CC4)o3)cc2)c1	BJeLR lethal 58
COC(=O)c1cc(Cl)c(NC(=O)/C=C/c2ccc(Cl)cc2)cc1OC	Autofluor counter 20164
COc1ccc(NC(=S)NCc2ccc3c(c2)cc(C)n3C)cc1	none
CCOc1ccc(C2=Nn3c(nnc3-c3ccccc3OC)SC2)cc1	Autofluor counter 22729

Source: PubChem (several laboratories)
